# Of roughly 7,900 targets only a part is listed; those with a hit were picked by preference. About 0.6% of all pairs of compound and target were hits. Unmarked numbers belong to inactive results.
# Key:
# Test in all cases: log2 fold change, soluble protein after heating vs DMSO (PISA); higher = thermal stabilisation; K562 cells, 10 uM, 30 min; active = over 0.2 and 3.5 SD of the protein, either way, in both replicates (recomputed)
# [1] = compound: CC1=C(C=C(C=C1)NC(=O)C2=CC(=CC=C2)C(C)(C)C#N)NC3=CC4=C(C=C3)N=CN(C4=O)C
# Procedure, shortened: (§1)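 K562 cells at 2×10^6 cells/mL were treated for 30 min with 10 μM compound, and aliquots were heated for 3 min over 48°C-58°C before pooling. Extraction used PBS with 0.5% NP-40 at 4°C, and soluble protein was the supernatant after 21,000xg for 90 min, measured by TMTpro 16plex LC-MS/MS with channel sums equalised. Thermal stability values, relative to control samples and from duplicates, are log2 fold changes.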
# [2] = compound: CC1=C(C=C(C=C1)NC(=O)C2=CC(=CC=C2)N(C)C)NC(=O)C3=CC=C(C=C3)O
# Procedure, shortened: as §1
# [3] = compound: CC1=CC=C(C=C1)SC2=C3C=C(SC3=CN=C2)C(=O)N
# Procedure, shortened: as §1
# [4] = compound: CC1=NC(=CC=C1)C2=C(N=C(N2)C(C)(C)C)C3=CC4=NC=CN=C4C=C3
# Procedure, shortened: as §1
# Nexturastat A = compound: CCCCN(Cc1ccc(C(=O)NO)cc1)C(=O)Nc1ccccc1 [Nexturastat A]
# Procedure, shortened: as §1
# vemurafenib = compound: CCCS(=O)(=O)Nc1ccc(F)c(C(=O)c2c[nH]c3ncc(-c4ccc(Cl)cc4)cc23)c1F [vemurafenib]
# Procedure, shortened: as §1
# [5] = compound: CCCS(=O)(=O)Nc1ccc(F)c(C(=O)c2c[nH]c3ncc(Cl)cc23)c1F
# Procedure, shortened: as §1
# [6] = compound: CCCc1cc(C)[nH]c(=O)c1CNC(=O)c1cc(-c2ccnc(N3CCN(C)CC3)c2)cc2c1cnn2C(C)C
# Procedure, shortened: as §1
# givinostat = compound: CCN(CC)Cc1ccc2cc(COC(=O)Nc3ccc(C(=O)NO)cc3)ccc2c1 [givinostat]
# Procedure, shortened: as §1
# barasertib = compound: CCN(CCCOc1ccc2c(Nc3cc(CC(=O)Nc4cccc(F)c4)[nH]n3)ncnc2c1)CCOP(=O)(O)O [barasertib]
# Procedure, shortened: as §1
# [7] = compound: CC[C@@H]1C(=O)N(C)c2cnc(Nc3ccc(C(=O)NC4CCN(C)CC4)cc3OC)nc2N1C1CCCC1
# Procedure, shortened: as §1
# volasertib = compound: CC[C@@H]1C(=O)N(C)c2cnc(Nc3ccc(C(=O)N[C@H]4CC[C@H](N5CCN(CC6CC6)CC5)CC4)cc3OC)nc2N1C(C)C [volasertib]
# Procedure, shortened: as §1
# [8] = compound: CC[C@H](C)N1C=C(C2=C(C=C(C=C21)C3=CN=C(C=C3)N4CCNCC4)C(=O)NCC5=C(C=C(NC5=O)C)C)C
# Procedure, shortened: as §1
# epoxomicin = compound: CC[C@H](C)[C@@H](C(=O)N[C@@H]([C@@H](C)O)C(=O)N[C@@H](CC(C)C)C(=O)[C@]1(CO1)C)NC(=O)[C@H]([C@@H](C)CC)N(C)C(=O)C [epoxomicin]
# Procedure, shortened: as §1
# [9] = compound: CCn1c(C(=O)N(C2CC2)C2CC2)cc2c3c(ncn3C)c(Nc3cc(C)n(C)n3)nc21
# Procedure, shortened: as §1
# [10] = compound: CCn1cc(-c2ccnc3[nH]c(-c4cccc(CN(C)C)c4)cc23)c(-c2ccc(NC(=O)N(C)C)cc2)n1
# Procedure, shortened: as §1
# [11] = compound: CN(C)CC(=O)Nc1ccc2[nH]c(=O)c3ccccc3c2c1
# Procedure, shortened: as §1
# rosiglitazone = compound: CN(CCOC1=CC=C(C=C1)C[C@H]2C(=O)NC(=O)S2)C3=CC=CC=N3 (racemic) [rosiglitazone]
# Procedure, shortened: as §1
# [12] = compound: CN1C2=C(C3=C1C(=O)N(N=C3)CC4=CC(=CC=C4)N)SC(=C2)S(=O)C
# Procedure, shortened: as §1
# [13] = compound: CN1CCC(CNc2ccc3ncc(-c4cccc(OC(F)(F)F)c4)n3n2)CC1
# Procedure, shortened: as §1
# Sequence of UniProt O75400 (O75400 whole entry, looked up): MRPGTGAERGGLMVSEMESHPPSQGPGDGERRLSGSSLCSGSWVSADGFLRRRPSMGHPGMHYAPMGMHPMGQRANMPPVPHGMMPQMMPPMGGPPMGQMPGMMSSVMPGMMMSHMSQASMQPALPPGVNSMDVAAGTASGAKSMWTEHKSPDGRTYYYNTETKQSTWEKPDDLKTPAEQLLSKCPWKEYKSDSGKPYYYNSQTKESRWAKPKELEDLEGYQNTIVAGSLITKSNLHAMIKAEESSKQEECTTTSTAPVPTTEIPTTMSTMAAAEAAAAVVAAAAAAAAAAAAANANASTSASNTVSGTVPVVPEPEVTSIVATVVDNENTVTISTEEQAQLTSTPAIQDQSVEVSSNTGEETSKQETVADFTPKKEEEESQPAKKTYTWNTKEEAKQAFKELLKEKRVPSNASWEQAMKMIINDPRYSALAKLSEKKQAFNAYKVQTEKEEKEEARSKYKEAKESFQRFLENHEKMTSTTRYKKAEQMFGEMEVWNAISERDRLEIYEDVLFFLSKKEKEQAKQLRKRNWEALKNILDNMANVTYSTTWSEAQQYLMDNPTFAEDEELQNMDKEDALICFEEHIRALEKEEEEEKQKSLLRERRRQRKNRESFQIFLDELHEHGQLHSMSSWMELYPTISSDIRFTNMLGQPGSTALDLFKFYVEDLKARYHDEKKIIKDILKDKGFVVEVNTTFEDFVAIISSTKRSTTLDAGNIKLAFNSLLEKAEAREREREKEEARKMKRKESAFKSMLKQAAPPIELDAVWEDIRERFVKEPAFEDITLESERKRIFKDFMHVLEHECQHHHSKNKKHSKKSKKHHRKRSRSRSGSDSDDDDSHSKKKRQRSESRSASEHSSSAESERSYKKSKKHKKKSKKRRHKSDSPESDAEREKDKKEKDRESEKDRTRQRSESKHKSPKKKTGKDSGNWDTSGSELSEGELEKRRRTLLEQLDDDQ
# Sequence of UniProt O15355 (O15355 whole entry, looked up): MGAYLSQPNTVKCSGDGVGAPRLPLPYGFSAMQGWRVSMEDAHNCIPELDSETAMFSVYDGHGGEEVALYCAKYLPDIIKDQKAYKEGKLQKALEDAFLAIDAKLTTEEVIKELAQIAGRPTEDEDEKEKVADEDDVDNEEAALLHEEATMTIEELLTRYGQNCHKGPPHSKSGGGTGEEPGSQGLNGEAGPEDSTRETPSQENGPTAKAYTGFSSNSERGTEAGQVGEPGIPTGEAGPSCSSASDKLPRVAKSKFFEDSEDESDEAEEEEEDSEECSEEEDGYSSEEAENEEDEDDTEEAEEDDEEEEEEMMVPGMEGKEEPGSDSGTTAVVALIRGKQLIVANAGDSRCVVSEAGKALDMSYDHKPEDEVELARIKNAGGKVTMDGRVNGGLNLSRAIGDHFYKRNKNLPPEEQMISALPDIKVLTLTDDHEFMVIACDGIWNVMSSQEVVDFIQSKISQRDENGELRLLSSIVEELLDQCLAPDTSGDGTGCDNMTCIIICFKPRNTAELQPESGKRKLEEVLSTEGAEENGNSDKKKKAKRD
# Sequence of UniProt Q15366 (Q15366 whole entry, looked up): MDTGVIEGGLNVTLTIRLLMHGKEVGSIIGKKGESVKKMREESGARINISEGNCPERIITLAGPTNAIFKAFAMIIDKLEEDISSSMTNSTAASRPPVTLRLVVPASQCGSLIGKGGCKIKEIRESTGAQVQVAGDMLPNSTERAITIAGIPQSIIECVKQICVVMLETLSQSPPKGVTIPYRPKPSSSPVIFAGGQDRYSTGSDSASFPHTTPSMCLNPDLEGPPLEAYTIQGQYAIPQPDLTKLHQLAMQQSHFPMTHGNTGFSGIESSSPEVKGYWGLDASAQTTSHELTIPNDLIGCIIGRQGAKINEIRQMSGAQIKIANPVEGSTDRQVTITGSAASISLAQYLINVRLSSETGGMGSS
# Sequence of UniProt O95394 (O95394 whole entry, looked up): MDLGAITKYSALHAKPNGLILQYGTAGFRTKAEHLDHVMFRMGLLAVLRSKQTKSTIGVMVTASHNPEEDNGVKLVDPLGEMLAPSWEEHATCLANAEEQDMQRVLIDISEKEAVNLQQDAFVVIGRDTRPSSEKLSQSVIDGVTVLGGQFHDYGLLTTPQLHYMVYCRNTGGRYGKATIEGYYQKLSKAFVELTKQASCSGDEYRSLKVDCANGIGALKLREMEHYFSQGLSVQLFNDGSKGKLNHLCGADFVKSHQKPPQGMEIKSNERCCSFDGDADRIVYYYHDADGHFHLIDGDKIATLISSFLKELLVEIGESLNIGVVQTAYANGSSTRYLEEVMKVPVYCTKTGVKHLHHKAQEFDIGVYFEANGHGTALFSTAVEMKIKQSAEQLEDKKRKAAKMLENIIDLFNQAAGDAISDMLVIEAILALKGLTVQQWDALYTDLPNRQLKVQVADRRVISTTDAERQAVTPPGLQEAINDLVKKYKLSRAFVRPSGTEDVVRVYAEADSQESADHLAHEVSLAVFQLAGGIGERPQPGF
# Sequence of UniProt Q16822 (Q16822 whole entry, looked up): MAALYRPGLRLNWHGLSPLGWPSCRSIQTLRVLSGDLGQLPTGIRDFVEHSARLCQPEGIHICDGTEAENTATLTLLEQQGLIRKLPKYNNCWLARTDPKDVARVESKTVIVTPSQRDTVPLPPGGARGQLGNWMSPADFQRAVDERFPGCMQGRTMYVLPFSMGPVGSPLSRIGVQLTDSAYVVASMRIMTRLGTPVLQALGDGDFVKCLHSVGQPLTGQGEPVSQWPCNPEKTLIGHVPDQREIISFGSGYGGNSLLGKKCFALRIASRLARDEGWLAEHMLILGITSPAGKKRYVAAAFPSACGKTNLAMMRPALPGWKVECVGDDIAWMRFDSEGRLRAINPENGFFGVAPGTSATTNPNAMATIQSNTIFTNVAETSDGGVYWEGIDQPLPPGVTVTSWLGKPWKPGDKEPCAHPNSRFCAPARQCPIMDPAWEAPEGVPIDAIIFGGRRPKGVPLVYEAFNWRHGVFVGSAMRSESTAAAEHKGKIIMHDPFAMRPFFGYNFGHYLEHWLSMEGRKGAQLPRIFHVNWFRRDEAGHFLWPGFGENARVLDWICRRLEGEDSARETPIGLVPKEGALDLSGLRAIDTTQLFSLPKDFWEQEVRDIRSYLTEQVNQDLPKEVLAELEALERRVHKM
# Sequence of UniProt Q92871 (Q92871 whole entry, looked up): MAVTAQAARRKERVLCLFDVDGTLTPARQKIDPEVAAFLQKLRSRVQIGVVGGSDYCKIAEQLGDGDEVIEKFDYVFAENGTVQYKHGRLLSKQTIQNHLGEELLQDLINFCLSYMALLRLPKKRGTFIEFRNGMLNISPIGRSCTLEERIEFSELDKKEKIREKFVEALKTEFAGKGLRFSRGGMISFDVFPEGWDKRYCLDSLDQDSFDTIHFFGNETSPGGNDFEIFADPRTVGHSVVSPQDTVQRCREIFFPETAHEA
# Sequence of UniProt P28340 (P28340 whole entry, looked up): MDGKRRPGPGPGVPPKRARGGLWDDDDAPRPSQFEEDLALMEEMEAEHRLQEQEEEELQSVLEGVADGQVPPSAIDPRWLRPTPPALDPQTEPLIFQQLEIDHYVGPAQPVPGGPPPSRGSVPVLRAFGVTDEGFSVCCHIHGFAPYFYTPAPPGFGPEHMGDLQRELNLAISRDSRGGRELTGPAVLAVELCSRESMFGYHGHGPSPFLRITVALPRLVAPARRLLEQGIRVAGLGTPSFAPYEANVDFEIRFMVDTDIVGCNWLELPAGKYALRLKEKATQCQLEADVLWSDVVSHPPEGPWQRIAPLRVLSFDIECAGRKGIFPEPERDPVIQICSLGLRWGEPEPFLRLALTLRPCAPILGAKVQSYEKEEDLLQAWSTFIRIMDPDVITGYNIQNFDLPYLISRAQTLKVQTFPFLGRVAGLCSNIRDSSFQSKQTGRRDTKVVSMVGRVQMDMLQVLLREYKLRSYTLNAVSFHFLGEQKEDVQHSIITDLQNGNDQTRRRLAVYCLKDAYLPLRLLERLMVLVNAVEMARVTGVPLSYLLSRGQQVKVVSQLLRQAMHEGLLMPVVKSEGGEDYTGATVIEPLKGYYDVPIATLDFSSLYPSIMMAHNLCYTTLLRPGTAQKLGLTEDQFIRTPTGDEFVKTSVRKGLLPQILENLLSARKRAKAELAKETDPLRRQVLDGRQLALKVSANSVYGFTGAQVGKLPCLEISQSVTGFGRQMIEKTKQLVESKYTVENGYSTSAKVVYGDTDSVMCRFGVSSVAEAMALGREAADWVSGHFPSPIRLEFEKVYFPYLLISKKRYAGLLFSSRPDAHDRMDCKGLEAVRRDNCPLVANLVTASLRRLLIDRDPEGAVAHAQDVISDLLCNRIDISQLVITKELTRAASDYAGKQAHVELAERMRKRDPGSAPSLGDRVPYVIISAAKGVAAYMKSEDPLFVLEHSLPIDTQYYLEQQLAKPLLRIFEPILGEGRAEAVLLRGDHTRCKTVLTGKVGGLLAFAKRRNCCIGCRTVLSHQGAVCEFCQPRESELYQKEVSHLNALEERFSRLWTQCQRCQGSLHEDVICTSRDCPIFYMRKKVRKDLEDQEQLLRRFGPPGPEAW
# Sequence of UniProt P43686 (P43686 whole entry, looked up): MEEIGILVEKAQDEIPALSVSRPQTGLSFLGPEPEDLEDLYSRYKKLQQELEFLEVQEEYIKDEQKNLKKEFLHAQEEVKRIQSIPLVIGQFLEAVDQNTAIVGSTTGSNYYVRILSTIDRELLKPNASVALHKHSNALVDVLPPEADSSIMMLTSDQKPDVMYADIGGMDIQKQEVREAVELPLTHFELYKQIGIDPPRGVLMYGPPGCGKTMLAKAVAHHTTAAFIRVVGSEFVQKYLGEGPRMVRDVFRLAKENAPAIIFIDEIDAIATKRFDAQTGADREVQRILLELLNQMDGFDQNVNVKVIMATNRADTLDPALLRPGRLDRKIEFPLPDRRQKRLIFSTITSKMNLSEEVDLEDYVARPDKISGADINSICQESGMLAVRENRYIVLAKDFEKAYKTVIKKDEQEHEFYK
Target,log2 fold change [1],log2 fold change [2],log2 fold change [3],log2 fold change [4],log2 fold change (Nexturastat A),log2 fold change (vemurafenib),log2 fold change [5],log2 fold change [6],log2 fold change (givinostat),log2 fold change (barasertib),log2 fold change [7],log2 fold change (volasertib),log2 fold change [8],log2 fold change (epoxomicin),log2 fold change [9],log2 fold change [10],log2 fold change [11],log2 fold change (rosiglitazone),log2 fold change [12],log2 fold change [13]
PLA2G15 (UniProt Q8NCC3),0.04,-0.013,0.005,-0.026,0.089,0.044,0.001,-0.063,0.019,0.024,-0.084,-0.166,0.026,0.01,-0.017,0.005,0.006,0.027,0.043,-0.076
PMM1 (UniProt Q92871),-0.164,0.007,-0.037,0.027,-0.037,-0.007,-0.012,-0.165,-0.013,-0.003,-0.029,-0.239,-0.024,-0.002,-0.025,0.08,0.009,0.047,-0.061,-0.018
PGM3 isoform 4 (UniProt O95394),0.013,-0.073,0.021,0.04,-0.01,0.017,0.04,0.008,-0.044,0.017,0.003,0.052,0.092,0.014,-0.034,-0.038,0.026,0.066,-0.084,-0.235 (active)
PHKG2 (UniProt P15735),0.012,-0.007,-0.083,-0.031,0.002,-0.003,-0.004,0,0.01,-0.079,-0.155,-0.195,0.054,-0.004,0.01,0.043,-0.002,0.018,-0.027,-0.156
PCK2 (UniProt Q16822),-0.002,-0.064,-0.008,0.045,-0.065,-0.006,0.002,0.014,-0.13,0.011,0.012,-0.076,0.033,0.059,0.016,-0.07,0,0.011,-0.094,0.027
PCBP2 isoform 3 (UniProt Q15366),0.054,-0.024,0.065,0.149,-0.006,0.056,0.129,-0.004,0.031,0.013,-0.069,-0.263 (active),0.071,0.013,-0.036,-0.003,0.043,0.062,-0.001,-0.081
PLIN2 (UniProt Q99541),0.069,0.018,0.109,0.022,0.082,0.01,0.042,-0.12,-0.014,0.013,-0.173,-0.259,-0.102,0.153,-0.008,-0.01,0.013,-0.033,0,-0.699 (active)
POLD1 (UniProt P28340),-0.083,-0.028,0.018,0.022,0.02,0.033,0.071,0.006,0.021,0.005,-0.061,-0.239 (active),0.053,0.123,0,-0.005,0.027,-0.029,-0.03,-0.171
PLSCR1 (UniProt O15162),0.13,0.06,0.025,-0.002,0.008,-0.05,0.088,-0.101,-0.033,-0.104,0.025,-0.1,-0.069,-0.022,0.013,0.053,0.037,-0.033,-0.02,0.044
PGGHG (UniProt Q32M88),0.017,-0.127,0.197,-0.003,0,-0.044,-0.091,-0.175,-0.003,0.001,0.012,0.098,0.051,0.011,-0.094,-0.025,0.069,0.029,-0.025,-0.096
PRPF40A (UniProt O75400),0.016,0,0.022,0.018,-0.051,0.109,0.02,0.073,0.156,0,-0.036,-0.216,0.089,0.022,-0.096,0.065,0.036,0.041,0.074,-0.04
PFAS (UniProt O15067),-0.056,-0.119,0.172,0.002,-0.081,0.032,-0.003,-0.039,0.05,0.061,-0.04,-0.124,0.113,-0.016,-0.218,-0.069,0.031,-0.003,-0.241,-0.001
PPM1G (UniProt O15355),0.087,-0.04,-0.031,0.048,-0.053,0.112,0.13,0.067,0.17,0.052,-0.208,-0.381 (active),0.066,0.087,-0.001,-0.073,0.098,0.089,0.017,-0.025
PSMC4 (UniProt P43686),0.016,0.013,-0.049,-0.036,0.03,-0.066,-0.083,0.084,-0.059,-0.042,0.033,0.2,-0.021,-0.379 (active),-0.02,0.086,-0.033,-0.021,0.033,0.06
PCBP1 (UniProt Q15365),0.034,-0.037,0.112,0.067,-0.038,0.022,0.097,-0.011,0.013,0.021,-0.1,-0.268 (active),0.04,0.025,-0.065,0.025,0.039,0.035,0.009,-0.129
PPOX (UniProt P50336),0.402,-0.014,0.043,0.099,-0.232,0.065,0.046,0.184,-0.063,0,-0.134,-0.023,-0.017,-0.002,0.109,-0.052,0.008,0.127,-0.164,-0.583 (active)

# From the supplement of paper PMC10849652
